{"source": "ChEMBL document CHEMBL4513216", "about": "“Probing the Open Global Health Chemical Diversity Library for Multistage-Active Starting Points for Next-Generation Antimalarials” (ACS Infect Dis, 2020)", "note": "In all, about 69,000 compounds went through this assay and about 8,600 (12%) showed an effect of 50% or more. This is one part of a sample in which strong results are shown more often than they occur."}
{"tested_on": "Plasmodium berghei", "test": "Screen against P. berghei liver stage (PbLuc), transformed with Luciferase, at 10uM", "type": "functional, HepG2", "details": "tested at 10 uM", "units": {"INHIBITION": "%"}}
{"compound": "COc1ccc(C2CCCN2c2ccc(C#N)cn2)c(OC)c1", "note": "(centres undefined)", "INHIBITION": 37.7}
{"compound": "c1cnc(N2CCCC3(CCN(Cc4cccs4)C3)C2)nc1", "note": "(centres undefined)", "INHIBITION": -20.8}
{"compound": "Cc1cccc(C(C)CNC(=O)N2CCOCC3(CCOCC3)C2)c1", "note": "(centres undefined)", "INHIBITION": -7.36}
{"compound": "CC1COCCN1C(=O)NCCn1ccnc1", "note": "(centres undefined)", "INHIBITION": -3.94}
{"compound": "O=C(O)c1ccn(-c2ccc(NC(=O)c3ccccc3Cl)cc2)n1", "INHIBITION": 46.1}
{"compound": "O=C(Nc1cccc(CNCc2ccsc2)c1)C1CC1", "INHIBITION": 21.8}
{"compound": "COc1ccccc1CN(Cc1cccnc1)CC1CCCO1", "note": "(centres undefined)", "INHIBITION": 42.6}
{"compound": "O=C([C@@H]1CCO[C@@H]2CCN(Cc3ccco3)C[C@H]21)N1CCCCO1", "INHIBITION": 29.8}
{"compound": "Cc1csc(N2CCN(CC(=O)Nc3cccnc3)CC2C)n1", "note": "(centres undefined)", "INHIBITION": 11.9}
{"compound": "O=C(CCC1CCN(Cc2ccncc2)CC1)Nc1ccccc1Cl", "INHIBITION": 70.1}
{"compound": "Cc1nc(CCCNC(=O)c2c(F)cc(F)cc2F)n[nH]1", "INHIBITION": 33.7}
{"compound": "COc1ccc(C(=O)N2CCN(c3cc(CCN)nc(C)n3)CC2)cc1", "INHIBITION": 38.5}
{"compound": "N#CCSCCCN1CCC(C(=O)N2CCCCCC2)CC1", "INHIBITION": 51.8}
{"compound": "Cc1nc2c(c(NC3CC3)n1)CCN(C(=O)C(C)(C)O)CC2", "INHIBITION": 20.5}
{"compound": "O=C(C1CCS(=O)(=O)CC1)N1CCC(Cc2ccc(F)cc2)CC1", "INHIBITION": 57.3}
{"compound": "CC(=O)N1CCN(Cc2ccccn2)CC2(CC(=O)N(C)C2)C1", "note": "(centres undefined)", "INHIBITION": 14.1}
{"compound": "CC(c1ccon1)N(C)C(=O)C1CCN(C(=O)C2CCC2)CC1", "note": "(centres undefined)", "INHIBITION": 57.5}
{"compound": "CCCS(=O)(=O)NC(C)c1cccc(-n2cccn2)c1", "note": "(centres undefined)", "INHIBITION": 29.3}
{"compound": "CC(=O)NC1CCN(C(=O)Nc2cccc(C(F)(F)F)c2)CC1", "INHIBITION": 27.9}
{"compound": "O[C@@H]1CCN(CC2CCOC2)[C@H]1Cc1cccnc1", "note": "(some centres undefined)", "INHIBITION": 23.1}
{"compound": "CCOCC1CN(C(=O)[C@H]2CCCO2)Cc2nnn(CC3CC3)c21", "note": "(some centres undefined)", "INHIBITION": 57.1}
{"compound": "CN(Cc1cccnc1)[C@@H]1CN(C(=O)CC2CC2)[C@@H]2CCCO[C@H]12", "INHIBITION": -31}
{"compound": "Cc1cc(C2CCCN2C(=O)NCc2cccnc2)on1", "note": "(centres undefined)", "INHIBITION": 55}
{"compound": "CC(=O)N1CCN(C(=O)C2CCN(c3cccnn3)C2)CC1", "note": "(centres undefined)", "INHIBITION": -8.12}
{"compound": "CN(C)c1ccc(-c2cc(=O)n3c(n2)CCCCC3)cc1", "INHIBITION": 35.1}
{"compound": "c1cc(CN2CCC(c3ccnc4nccn34)C2)ccn1", "note": "(centres undefined)", "INHIBITION": 35.7}
{"compound": "CCn1ncc(CNc2[nH]cnc3nncc2-3)c1C", "INHIBITION": 25.3}
{"compound": "Cc1cnc(C(=O)N2C[C@@H](NS(C)(=O)=O)[C@@H]3OCCC[C@@H]32)cn1", "INHIBITION": 35.7}
{"compound": "COc1ccc(-c2cc(C3=NC(=CN4CCN(C)CC4)NO3)[nH]n2)cc1", "INHIBITION": 40.7}
